Values joined by “and” are separate entries in the source; they are usually repeats but may differ in a detail not shown here. Identical values can stand only once. Compounds without any hit were thinned out: in the full panel of roughly 83,000, 20% have a hit.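 Note: values are percent growth. 100 is the growth of untreated cells, values between 100 and 0 indicate rising inhibition; between -100 and 0 indicates cell death.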 Unmarked numbers belong to inactive results. Active and inactive are the calls of the source. The calls were made as follows: active = growth percent below 10; inactive = the rest.

In the experiment the test system is MDA-MB-468 breast. The experiment is described as follows: NCI-60 one-dose screen, 48 h (100 = growth as untreated, 0 = no growth, -100 = all killed). As to conditions: 10 µM unless noted.
As for `O=C1/C(=C/c2ccccc2[N+](=O)[O-])Oc2ccc(O)c(O)c21`, the growth was 37.5%.

Consider `COc1cccc2c1Cc1ccccc1-2`, for which the growth is 99%.

Regarding `Cc1ccc(N2C(=O)CCC2=O)cc1`, the growth was 103%.

With `CCCCN(CCCC)CCC(=O)c1ccc(OC)c2ccccc12`, the growth is -18.7% (active).

On to `CCN1CCN(c2nc(C)cc(N(CCNc3ccnc4cc(Cl)ccc34)Cc3ccc4c(c3)OCO4)n2)CC1`, for which the growth is -65.3% (active).

As to `CN(C)C(=S)N(C)C`, the growth is 114%.

As to `O=C(CN1C(=O)c2ccccc2S1(=O)=O)Nc1nc(-c2cc3ccccc3oc2=O)cs1`, the growth is 100%.

`COc1cccc(-c2cc(-c3cccs3)c(C#N)c(=O)[nH]2)c1`: the growth was 107%.

For the compound `O=C(O)c1ccc(-n2cc(CNc3cc(F)c(F)c(F)c3)c(-c3cccc(F)c3)n2)cc1`, the growth is 95.4%.

With `O=C(CSc1nc2ccc([N+](=O)[O-])cc2[nH]1)Nc1ccc(Br)cc1`, the growth was 14.1%.

`Cn1c(C(N)=O)cc2c1-c1nc(Nc3ccccc3)ncc1CCC2`: the growth was 53.4%.

With `CCOC(=O)C1=CCC(n2cc(F)c(=O)[nH]c2=O)O1` (configuration not stated), the growth is 134%.

As to `COc1cccc(CC(C)=C(c2ccc(OCCN(C)C)cc2)c2ccc(OCCN(C)C)cc2)c1`, the growth was -61.5% (active).

Consider `C[n+]1ccc(Nc2ccc(NC(=O)c3ccc(Nc4cc[n+](C)c5ccc(N)cc45)cc3)cc2)cc1`, for which the growth was 94.8%.

Take `O=C(Nc1ccc(I)cc1F)c1cc(Cl)ccc1O`: the growth is -1.5% (active).

Take `COc1c(B(O)O)cccc1-c1nc2ccc3n[nH]c(F)c3c2c2c1CCCC2`: the growth is 71.9%.

As to `COc1cccc(C(=O)N(c2ccc(F)c(F)c2)C(C(=O)NC(C)(C)C)c2cc3c(C)cc(C)cc3nc2Cl)c1` (configuration not stated), the growth is 35.2%.

Take `N#Cc1cccc(-c2cc(-c3ccc4c(c3)OCCO4)[nH]n2)c1`: the growth was 18.6%.

In the case of `O=C1C(N2CCOCC2)=Cc2cccc3cccc1c23`, the growth is 72%.

Consider `Cc1ccc(N2C(=O)/C(=C/C=C/c3ccco3)SC2=S)cc1`, for which the growth was 50.7%.

On to `CC(C)(C)c1ccc(OP(=S)(N/N=C/c2ccccc2O)Oc2ccc(C(C)(C)C)cc2)cc1`, for which the growth is 35.4%.

In the case of `COC(=O)CCCNC(=O)C(=O)c1c(O)c(O)c(C(C)C)c2cc(C)c(-c3c(C)cc4c(C(C)C)c(O)c(O)c(C(=O)C(=O)NCCCC(=O)OC)c4c3O)c(O)c12`, the growth is -1.3% (active).

Turning to `Cc1ccc(C2=NN(c3ccc(S(N)(=O)=O)cc3)C(c3cn(-c4ccccc4)nc3-c3ccccc3)C2)cc1` (configuration not stated), the growth was 112%.

`C[C@H]1[C@H](C)CC[C@]2(C(=O)NCCNCCN)CC[C@]3(C)C(=CC[C@@H]4[C@@]5(C)CCC(=O)C(C)(C)[C@@H]5CC[C@]43C)[C@H]12`: the growth is 34%.

On to `C/C(Cc1ccc(Cl)cc1)=C(\c1ccc(OCCCN(C)C)cc1)c1ccc(OC(=O)Cc2ccccc2)cc1`, for which the growth is 111%.

For `O=C1CC(c2ccc3c(c2)OCO3)Nc2cc3c(cc21)OCO3` (configuration not stated), the growth was -11.3% (active).

Regarding `O=C(NC(CSSCC(NC(=O)OCc1ccccc1)C(=O)O)C(=O)O)OCc1ccccc1` (configuration not stated), the growth was 84.5% and 102%.

On to `Cc1c(C(N)=O)sc2nc(SCC(=O)Nc3ccc(Cl)cc3)n(-c3ccccc3)c(=O)c12`, for which the growth is 106%.

With `O=C(c1ccccc1)[C@H]1[C@@H]2CCCN2[C@]2(C(=O)Nc3ccc(F)cc32)[C@]12C(=O)Nc1ccccc12`, the growth is 96.2%.

For the compound `O=C(c1ccc(O)cc1)[C@@H]1[C@@H]2CCCN2[C@@]2(C(=O)N(C(=O)c3ccc(F)cc3)c3ccccc32)[C@H]1c1ccc(F)cc1`, the growth was 92.4%.

As to `COc1ccc(NC(=O)c2ccc(C(=O)Nc3ccc(OC)cc3OC)cc2)c(OC)c1`, the growth is 85%.

Regarding `CCSC1=NC2C(N(CC)C(=O)N2CC)N1/N=C/C=C/c1ccccc1[N+](=O)[O-]` (configuration not stated), the growth was -0.585% (active).

Turning to `S=c1[nH]nc(CSc2ncnc3c2c(-c2ccccc2)cn3-c2ccc(Cl)cc2)o1`, the growth was 108%.

As to `CC(C)C(NC(=O)CN)C(=O)O` (configuration not stated), the growth was 104%.

Take `C/C(=N\NC(=S)N1CC2CCC(CC2)C1)c1ccccn1`: the growth was -14.9% (active).

As to `Cc1ccc(C)c(/C=C2\CN(C(=O)OC(C)(C)C)C/C(=C\c3cc(C)ccc3C)C2=O)c1`, the growth is 57.3%.

On to `COc1ccc(CNCCN2C(=O)c3ccc4c5c(ccc(c35)C2=O)C(=O)N(CCNCc2ccc(OC)c(OC)c2OC)C4=O)c(OC)c1OC`, for which the growth is -87.2% (active).

(Values after PubChem BioAssay (NCI).)
